From PubChem BioAssay (Tox21)
“And” between values parts separate entries of the source, which are not always exact repeats. Equal values may be shown once. Results filed as inconclusive are left out. Some structures have more than one record in an assay (separate samples or runs), and their calls can disagree. The source made the active and inactive calls. Unless noted, calls follow the shape of the dose curve; as a rule, active = well fitted curve in the direction sought with a large enough effect in the repeat runs; inconclusive = weak or mixed curves; inactive = no such curve, though single readings can be large; an effect the other way counts as inactive or inconclusive.

Tests used:
[1] = target: Luciferin 4-monooxygenase (Photinus pyralis) (UniProt P08659); assay: qHTS assay to identify small molecule inhibitors of firefly luciferase (AID 1224835); also: nearly all actives have a fitted effect of over 25% in size; also: potency is read from the fitted curve at half-maximal effect
Summary of the method: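 Biochemical qHTS: compounds run as interplate titrations against purified firefly enzyme, with D-luciferin and ATP each at its KM concentration. Light output recorded by CCD imaging.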

[2] = qHTS assay to identify small molecule agonists of the constitutive androstane receptor (CAR) signaling pathway - cell viability counter screen (AID 1224836); also: nearly all actives have a fitted effect of over 45% in size; also: potency is read from the fitted curve at half-maximal effect
Summary of the method: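 HepG2-CYP2B6-hCAR, 2500 cells/well, 4 h pre-incubation; cpd 15 conc + PK11195 0.75 uM final; 23 h, 37 C/5% CO2; CellTiter-Fluor, fluorescence.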

[3] = qHTS assay to identify small molecule antagonists of the constitutive androstane receptor (CAR) signaling pathway - cell viability counter screen (AID 1224837); also: nearly all actives have a fitted effect of over 45% in size; also: potency is read from the fitted curve at half-maximal effect
Summary of the method: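 Cytotoxicity counter-screen: CellTiter-Fluor fluorescence after 23 h compound exposure (15-point qHTS) in double-stable HepG2-CYP2B6-hCAR cells, with 50 nM CITCO added.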

[4] = qHTS assay to identify small molecule antagonists of the estrogen related receptor signaling pathway with the pleiotropic PPARgamma coactivator (PGC) from Tox21 10K library - cell viability counter screen (AID 1224840; active = well fitted cell-killing curve with a large enough effect in the repeat runs, not every such curve was filed as active; also: nearly all actives have a fitted effect of over 40% in size; also: potency is read from the fitted curve at half-maximal effect)
Summary of the method: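 Counter-screen for cytotoxicity: after 17.5 h compound exposure at 37 C, CellTiter-Fluor reagent added to PGC/ERR cells for 30 min and fluorescence read. Cells were seeded at 2,000 per well 6 h before dosing.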

[5] = qHTS assay to identify small molecule antagonists of the estrogen related receptor signaling pathway with the pleiotropic PPARgamma coactivator (PGC) from Tox21 10K library (AID 1224841; call rule not given here; also: actives are mostly falling curves and most rising ones were filed inactive; nearly all actives have a fitted effect of over 50% in size; also: potency is read from the fitted curve at half-maximal effect)
Summary of the method: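 Luminescence (One-Glo, 30 min at room temperature) after 18 h compound treatment at 37 C of PGC/ERR reporter cells plated at 2,000 cells/well and settled 6 h beforehand.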

[6] = qHTS assay to identify small molecule agonists of the estrogen related receptor signaling pathway with the pleiotropic PPARgamma coactivator (PGC) from Tox21 10K library (AID 1224842); also: nearly all actives have a fitted effect of over 15% in size
Summary of the method: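 PGC/ERR reporter cell line, 2,000 cells per well, incubated 6 h at 37 C before 23 nL compound in DMSO was added. After 18 h at 37 C, One-Glo luminescence read following 30 min at room temperature.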

[7] = qHTS assay to identify small molecule agonists of the hypoxia (HIF-1) signaling pathway - cell viability counter screen (AID 1224844; calls by dose curve; also: nearly all actives have a fitted effect of over 50% in size; also: potency is read from the fitted curve at half-maximal effect)
Summary of the method: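 Cytotoxicity measured by CellTiter-Glo ATP luminescence in the wells also read for beta-lactamase signal. Cells were HRE-bla ME-180 (2,000/well, 0.5% dialyzed FBS), exposed to compounds for 17 h at 37C.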

[8] = qHTS assay to identify small molecule agonists of H2AX (AID 1224845; active = well fitted activation curve with a large enough effect in the signal ratio in the repeat runs, not every such curve was filed as active; the % refers to the signal ratio; also: potency is read from the fitted curve at half-maximal effect)
Summary of the method: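 Wild-type CHO-K1 cells, plated overnight, exposed 3hr at 37C to 15 concentrations (0.76% DMSO final). Lysed, then HTRF anti-pH2AX (S139) cryptate and anti-H2AX-d2 antibodies, 24 hr room temperature; 665/620 nm emission read.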

[9] = qHTS assay to identify small molecule agonists of the hypoxia (HIF-1) signaling pathway (AID 1224846; active = well fitted activation curve with a large enough effect in the signal ratio in the repeat runs, not every such curve was filed as active; the % refers to the signal ratio)
Summary of the method: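 Compounds added to ME-180 cells carrying hypoxia-response-element beta-lactamase reporter (0.5% dialyzed FBS, 5 h preplating), 17 h at 37C; agonist activity detected by CCF4-AM B/G FRET read-out.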

[10] = qHTS assay to identify small molecule agonists of H2AX - cell viability counter screen (AID 1224847; calls by dose curve; also: nearly all actives have a fitted effect of over 30% in size; also: potency is read from the fitted curve at half-maximal effect)
Summary of the method: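 Cells plated first: CHO-K1, 1000 per well in 10% FBS medium, incubated overnight at 37C. Then 15-point compound titration added (final DMSO 0.76%) for 3 hr. Finally CellTiter-Glo added and luminescence read.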

[11] = qHTS assay to identify small molecule antagonists of the estrogen related receptor (ERR) signaling pathway from Tox21 library (AID 1224848); also: nearly all actives have a fitted effect of over 50% in size; also: potency is read from the fitted curve at half-maximal effect
Summary of the method: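 Compounds dissolved in DMSO are pin-transferred onto ERR reporter cells (2,000 per well) that have settled for 6 h at 37 C. Plates then incubate 18 h at 37 C before ONE-Glo luciferase reagent and a luminescence read 30 min later.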

[12] = qHTS assay to identify small molecule agonists of the estrogen related receptor (ERR) signaling pathway from Tox21 library (AID 1224849; calls by dose curve; also: nearly all actives have a fitted effect of over 15% in size); settings: ERR reporter cell line, ONE-Glo luciferase, 18 h
Summary of the method: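 Luminescent agonist read-out (One-Glo, 30-minute room-temperature incubation) following 18-hour compound treatment at 37 C of the ERR cell line, which had been plated 6 hours before dosing.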

[13] = qHTS RealTime-Glo MT Cell Viability Assay in HepG2 cells - 24 hour (AID 1224867); also: nearly all actives have a fitted effect of over 50% in size; also: potency is read from the fitted curve at half-maximal effect
Summary of the method: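 HepG2 cells were seeded at 600 cells/well together with NanoLuc luciferase and a cell-permeant prosubstrate, preincubated 5 h at 37 C/5% CO2, then pin-dosed with compounds in DMSO. Nonlytic luminescence from viable cells was read at each time point.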

[14] = qHTS RealTime-Glo MT Cell Viability Assay in HEK293 cells - 32 hour (AID 1224868); also: nearly all actives have a fitted effect of over 50% in size; also: potency is read from the fitted curve at half-maximal effect
Summary of the method: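 HEK293 cells were seeded at 600 cells/well together with NanoLuc luciferase and cell-permeant prosubstrate, preincubated 5 h at 37 C/5% CO2, then given compound in DMSO by pintool. Luminescence from viable-cell prosubstrate reduction was read repeatedly over 40 h.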

[15] = A CellTox Green Cytotoxicity Assay to monitor cytotoxicity in HEK293 cells - 0 hour (AID 1224869); also: nearly all actives have a fitted effect of over 50% in size
Summary of the method: (§1)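 Fluorescence from a DNA-binding dye excluded by viable cells was measured repeatedly in the same HEK293 wells (600 cells/well) during continuous compound exposure at 37 C. Each assay gives one read point: 0, 8, 16, 24, 32 or 40 h.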

[16] = qHTS RealTime-Glo MT Cell Viability Assay in HepG2 cells - 40 hour (AID 1224870); also: nearly all actives have a fitted effect of over 50% in size; also: potency is read from the fitted curve at half-maximal effect
Summary of the method: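 HepG2 cells (600/well) mixed with RealTime-Glo MT reagent, settled 5 h at 37 C/5% CO2 before compound addition. Nonlytic NanoLuc luminescence from viable-cell prosubstrate reduction read repeatedly during 40 h treatment at 37 C.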

[17] = A CellTox Green Cytotoxicity Assay to monitor cytotoxicity in HEK293 cells - 40 hour (AID 1224871); also: nearly all actives have a fitted effect of over 45% in size; also: potency is read from the fitted curve at half-maximal effect
Summary of the method: as §1

[18] = target: Thyrotropin receptor (Homo sapiens) (UniProt P16473); assay: qHTS assay to identify small molecule agonists of the thyroid stimulating hormone receptor (TSHR) signaling pathway (AID 1224843; calls by dose curve; also: nearly all actives have a fitted effect of over 45% in size)
Summary of the method: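 HEK293/TSHR, 800 cells/well; cpd 30 min RT; add cAMP-d2 + anti-cAMP-cryptate, 1 h RT; fluorescence read on plate reader. 15-pt titration, n=3.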

[19] = target: Nuclear receptor subfamily 1 group I member 3 (Homo sapiens) (UniProt Q14994); assay: qHTS assay to identify small molecule agonists of the constitutive androstane receptor (CAR) signaling pathway (AID 1224839);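 also: HepG2 cells stably carrying human CAR and a CYP2B6 luciferase reporter; nearly all actives have a fitted effect of over 15% in size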
Summary of the method: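 HepG2-CYP2B6-hCAR cells, 2500/well, 4 h pre-incubation; compounds 15 conc.; PK11195 0.75 uM final; 24 h, 37 C/5% CO2; ONE-Glo luciferase read.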

[20] = at 92.4 µM (top of the series) unless noted
% is scaled to controls: 0 for no effect and ±100 for the full control effect.

Luciferin 4-monooxygenase (Photinus pyralis), sequence (P08659 whole entry, looked up): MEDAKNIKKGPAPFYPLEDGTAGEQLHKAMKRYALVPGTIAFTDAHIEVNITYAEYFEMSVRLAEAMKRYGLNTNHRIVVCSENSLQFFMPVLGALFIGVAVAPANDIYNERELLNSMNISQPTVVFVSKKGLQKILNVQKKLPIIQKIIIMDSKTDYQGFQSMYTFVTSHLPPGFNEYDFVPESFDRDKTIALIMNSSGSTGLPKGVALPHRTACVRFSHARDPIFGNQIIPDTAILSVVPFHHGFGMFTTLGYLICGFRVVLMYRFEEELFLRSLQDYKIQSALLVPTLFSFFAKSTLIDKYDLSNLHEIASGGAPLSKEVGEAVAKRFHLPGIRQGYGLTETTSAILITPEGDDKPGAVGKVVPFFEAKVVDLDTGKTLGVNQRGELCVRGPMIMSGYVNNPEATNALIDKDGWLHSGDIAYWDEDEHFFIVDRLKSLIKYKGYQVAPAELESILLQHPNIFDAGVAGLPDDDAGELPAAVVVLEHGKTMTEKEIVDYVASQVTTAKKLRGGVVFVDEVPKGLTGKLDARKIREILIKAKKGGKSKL
Thyrotropin receptor (Homo sapiens), sequence (P16473 whole entry, looked up): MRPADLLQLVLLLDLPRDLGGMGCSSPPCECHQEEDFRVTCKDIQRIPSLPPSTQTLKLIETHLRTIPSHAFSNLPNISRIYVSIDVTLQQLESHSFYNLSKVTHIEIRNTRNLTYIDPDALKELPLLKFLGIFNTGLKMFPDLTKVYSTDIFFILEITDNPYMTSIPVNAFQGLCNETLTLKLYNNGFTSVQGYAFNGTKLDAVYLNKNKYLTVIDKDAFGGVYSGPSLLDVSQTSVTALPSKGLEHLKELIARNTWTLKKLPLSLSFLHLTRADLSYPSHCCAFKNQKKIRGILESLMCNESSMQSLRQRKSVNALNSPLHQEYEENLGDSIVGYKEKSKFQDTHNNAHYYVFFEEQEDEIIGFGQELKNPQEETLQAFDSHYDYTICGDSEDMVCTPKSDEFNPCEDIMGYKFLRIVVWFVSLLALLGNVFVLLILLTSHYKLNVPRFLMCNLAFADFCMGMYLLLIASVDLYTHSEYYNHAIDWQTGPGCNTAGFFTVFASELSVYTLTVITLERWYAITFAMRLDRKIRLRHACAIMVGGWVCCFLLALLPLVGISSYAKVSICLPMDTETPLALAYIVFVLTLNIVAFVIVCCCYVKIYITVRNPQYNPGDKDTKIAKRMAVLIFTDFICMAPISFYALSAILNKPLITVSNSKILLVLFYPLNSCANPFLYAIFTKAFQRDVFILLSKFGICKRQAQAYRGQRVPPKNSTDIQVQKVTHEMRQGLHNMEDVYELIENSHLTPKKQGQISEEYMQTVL
Nuclear receptor subfamily 1 group I member 3 (Homo sapiens), sequence (Q14994 whole entry, looked up): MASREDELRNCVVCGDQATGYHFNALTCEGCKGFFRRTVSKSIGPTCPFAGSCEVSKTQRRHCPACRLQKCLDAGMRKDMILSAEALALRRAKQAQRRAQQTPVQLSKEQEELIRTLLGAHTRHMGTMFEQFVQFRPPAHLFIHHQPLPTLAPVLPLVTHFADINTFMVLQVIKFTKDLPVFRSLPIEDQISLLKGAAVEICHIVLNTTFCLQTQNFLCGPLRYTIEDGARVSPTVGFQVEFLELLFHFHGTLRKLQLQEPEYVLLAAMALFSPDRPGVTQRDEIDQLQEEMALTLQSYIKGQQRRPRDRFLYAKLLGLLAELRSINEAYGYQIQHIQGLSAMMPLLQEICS

COC[C@H](C)N(C(=O)CCl)c1c(C)csc1C
inactive: Potency [1] | Potency [2] | Potency [3] | Potency [4] | Potency [5] | Potency [6] | Potency [7] | Potency [8] | outcome [9] | Potency [10] | Potency [11] | activity change, positive = activation [12, 20] 9.24% | Potency [13] | Potency [14] | Potency [15] | Potency [16] | Potency [17]

C[C@@H](Oc1ccc(Cl)cc1Cl)C(=O)O
inactive: Potency [1] | Potency [2] | Potency [3] | Potency [4] | Potency [18] | Potency [7] | Potency [8] | outcome [9] | Potency [10] | Potency [13] | Potency [15] | Potency [16] | Potency [17]

Cc1cc(Cl)ccc1O[C@H](C)C(=O)O
inactive: Potency [1] | Potency [2] | Potency [3] | Potency [19] | Potency [4] | Potency [7] | Potency [8] | outcome [9] | Potency [10] | Potency [13] | Potency [14] | Potency [15] | Potency [17]

COC(=O)N(C(=O)N1COC2(C(=O)OC)Cc3cc(Cl)ccc3C2=N1)c1ccc(OC(F)(F)F)cc1 (centres undefined)
active: Potency [5] 23.7 µM | Potency [11] 11.9 µM
inactive: Potency [1] | Potency [2] | Potency [3] | Potency [4] | Potency [6] | Potency [18] | Potency [8] | activity change, positive = activation [12, 20] -49.3% [at 42.5 µM] | Potency [13] | Potency [14] | Potency [15] | Potency [16] | Potency [17]

CCCCCCCCCCCCCCCC[n+]1ccccc1
active: Potency [2] 25.5 µM and 15.4 µM and 13.5 µM | Potency [3] 32 µM and 15.4 µM and 19.1 µM | Potency [4] 53.7 µM [middle of 4 runs] | Potency [17] 34.2 µM [middle of 4 runs]
inactive: Potency [1] | Potency [8] | Potency [15]
57.5 µM (active) and inactive: Potency [7]

CCC[CH2][Sn]([CH2]CCC)([CH2]CCC)[O]C(=O)c1ccccc1
inactive: Potency [6] | Potency [18] | activity change, positive = activation [12, 20] -78% | Potency [15]
active: Potency [1] 35.6 µM | Potency [2] 770 nM | Potency [3] 1.22 µM | Potency [4] 1.22 µM | Potency [7] 549 nM | Potency [8] 0.505 µM | Potency [10] 0.713 µM | Potency [11] 0.486 µM | Potency [13] 490 nM | Potency [16] 389 nM | Potency [17] 692 nM

O=c1[nH]c2ccccc2n1C1CCN(CCCC(c2ccc(F)cc2)c2ccc(F)cc2)CC1
active: Potency [2] 54500 nM | Potency [3] 54.5 µM | Potency [5] 27.3 µM and 26.6 µM | Potency [7] 21900 nM | Potency [10] 45 µM | Potency [11] 10.9 µM and 13.3 µM | Potency [14] 17.4 µM and 16.9 µM
inactive: Potency [1] | Potency [6] | Potency [18] | Potency [8] | activity change, positive = activation ([12]; at 42.5 µM (top of the series)) -52.6% | activity change, positive = activation ([12]; at 92.4 µM (top of the series)) -79.9% | Potency [15]
43.6 µM (active) and inactive: Potency [13]
24.3 µM (active) and inactive: Potency [4]
49 µM (active) and inactive: Potency [17]
30.9 µM (active) and inactive: Potency [16]
